DRD3 agonist: D3 dopamine receptor (human) agonism | P35462 | actives 0.58% (n = 410,000) | max activation, % | D3R DiscoveRx beta-arrestin cells, luminescence, 90 min; in the data active = max activation above about 30%
Target sequence (P35462 whole entry, looked up): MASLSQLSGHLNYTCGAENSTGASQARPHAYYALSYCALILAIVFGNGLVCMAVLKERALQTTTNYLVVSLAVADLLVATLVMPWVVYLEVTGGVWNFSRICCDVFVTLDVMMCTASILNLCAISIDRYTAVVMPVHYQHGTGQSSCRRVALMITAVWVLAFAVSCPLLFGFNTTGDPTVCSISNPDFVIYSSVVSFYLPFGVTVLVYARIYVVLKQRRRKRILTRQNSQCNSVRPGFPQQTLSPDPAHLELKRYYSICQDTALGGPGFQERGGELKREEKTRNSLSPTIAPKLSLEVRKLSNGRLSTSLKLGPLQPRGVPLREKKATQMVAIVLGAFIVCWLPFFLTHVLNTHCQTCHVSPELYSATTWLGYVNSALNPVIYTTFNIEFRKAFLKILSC
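Cells at 1500/well, incubated overnight, then treated with pinned compounds (dopamine as control) for 90 min at 37 degrees C. DiscoveRx reagent added for 30 - 60 minutes at room temperature; luminescence read.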
ClpP mod: qHTS Assay for Activators of ClpP; ATP-dependent Clp protease proteolytic subunit (Bacillus subtilis (strain 168)), P80244; Potency, µM (titrated, usually from 57.5 µM); purified B. subtilis ClpP, FRET peptide cleavage, 20 min; actives 1.9% (n = 340,000); active = well fitted falling curve with a large enough effect; inconclusive = small, poorly fitted or top-dose-only effect; inactive = no such curve, though single readings can be large or run the other way; also: the source files actives as falling curves though it sought activators and does not explain the sign; nearly all actives have a fitted effect of over 65% in size
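FRET quenching reversal measured ClpP activation: 10 microg/mL B. subtilis ClpP at pH 8 with the FRET-FV decapeptide, read at 430 nm after 320 nm excitation. The 20-min minus 0-min signal was scaled between DMSO/no-enzyme wells and ADEP (5.8 microM final).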
DRD3 antagonist: antagonists of human D3 dopamine receptor; P35462; actives 2.5% (n = 360,000); max response, negative = inhibition, %; D3R cells, DiscoveRx beta-arrestin luminescence, antagonist mode; active compounds read low; in the data active = max response below about -50%; inconclusive = no clear call, values can overlap the other calls
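Cells expressing the human receptor were seeded at 1500 cells/well, incubated overnight at 37 degrees C in 5% CO2, then exposed to library compounds with dopamine controls for 90 minutes at 37 degrees C before luminescent detection.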
TDP1 cell CPT: DT40-hTDP1 cell growth loss with CPT | actives 12% (n = 420,000) | Potency, µM (top dose mostly 46.2 µM), actives largely listed as inhibitors | chicken DT40 Tdp1-/-;hTDP1 cells + 20 nM CPT, ATP luminescence, 48 h; also: nearly all actives have a fitted effect of over 55% in size
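Chicken DT40 Tdp1-/- cells complemented with human TDP1, 400 cells/well, exposed to compounds plus 20 nM camptothecin for at least 48 h at 37 C; viability read as ATP content by CellTiter-Glo luminescence.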
DT40 TDP1 no CPT: qHTS for Inhibitors of human tyrosyl-DNA phosphodiesterase 1 (TDP1): qHTS in cells in absence of CPT; DT40 Tdp1-/- hTDP1 cells, no CPT, ATP luminescence, 48 h; Potency, µM (top dose mostly 46.2 µM), most hits filed as inhibitors; actives 15% (n = 420,000); also: nearly all actives have a fitted effect of over 55% in size
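Growth kinetics read by CellTiter-Glo luminescence after ≥48 hr at 37 °C. Cells: DT40 Tdp1-/- stably carrying human TDP1, 400 per well, compound exposure in the absence of CPT (DMSO vehicle).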
IL1B secr inh: blocks inflammasome-driven IL-1 beta release. THP-1 LPS/ATP IL-1B secretion, AlphaLISA, 16 h; active compounds read low. activity change, % at 57.5 µM. actives 4.7% (n = 360,000). AID 743279; in the data active = activity change below about -50%; inconclusive = mostly about -30% to -49%
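Secreted IL-1B measured by AlphaLISA bead assay after 16 h compound exposure of THP-1 cells; compounds (final up to 57.5 uM) added 1 h before LPS (250 ng/mL) and ATP (1.25 mM) stimulation; lower signal means less secretion.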
Hits are given with their value; i = inactive; ? = inconclusive; nt = no result shown. In the library only some 21% were active in any assay of this set; here they are far more common. Unless noted, calls follow the shape of the dose curve; as a rule, active = well fitted inhibition curve with a large enough effect; inconclusive = small, poorly fitted or top-dose-only effect; inactive = flat fitted curve, though single readings scatter.

SMILES	DRD3 agonist	ClpP mod	DRD3 antagonist	TDP1 cell CPT	DT40 TDP1 no CPT	IL1B secr inh
Cc1cc(C(=O)CSc2nnnn2C)c(C)n1-c1cccc(F)c1	i	i	i	?	9.2µM	i
Cc1ccc(NCc2cccn2-c2nnc(N3CCC(C(=O)NCc4ccccc4C)CC3)s2)cc1	i	i	nt	?	16µM	nt
CCOCCCNC(=O)CN1CCN(Cc2ccc(Cl)cc2)C1=O	i	i	i	i	i	i
COc1ccc(NC(=O)N2CCCC3(CCN(C(=O)c4cc(C(F)(F)F)cc(C(F)(F)F)c4)CC3)C2)cc1	nt	nt	nt	i	i	nt
CCOc1ccc(Br)cc1C1=CC(=O)C[C@H](c2ccc(OC)cc2)C1	i	i	i	4.61µM	2.91µM	i
O=c1[nH]c2ccccc2nc1-c1cccs1	i	14µM	i	i	i	i
CCCc1cc(C(=O)N(C2CCCCC2)C2CCCCC2)no1	i	i	i	?	29µM	i
Cc1cc(C)cc(NC(=S)N=Nc2c(O)n(C)c3ccc(S(=O)(=O)N4CCOCC4)cc23)c1	i	i	?	1.16µM	4.61µM	i
COc1cc(OC)c(NC(=O)Nc2ccc3c(c2)N(C)C(=O)c2ccccc2S3)cc1Cl	i	i	nt	5.8µM	5.8µM	nt
CCN(CC)S(=O)(=O)c1ccc(Nc2ccc(-c3ccc4c(c3)OCCO4)nn2)cc1	i	i	i	5.17µM	?	i
NC(=O)CN1C(=O)C(=O)N(Cc2cccc(Cl)c2)C1=O	i	i	i	i	i	i
Cc1ccc(NC(=O)C(=O)NN=C2CCCC2)cc1C	i	nt	i	i	i	i
COc1ccc(CCNC(=O)CSc2nnc3ccc(-c4ccccn4)nn23)cc1OC	i	nt	i	i	?	i
C[C@H](CO)N1C[C@H](C)[C@@H](CN(C)CC2CC2)Oc2c(NC(=O)C3CC3)cccc2C1=O	33	i	i	?	?	i
CN(C(=O)C1=CC(c2ccc3c(c2)OCO3)=NS(=O)(=O)N1C)c1ccccc1	i	i	nt	i	i	nt
N#C/C(=C/c1ccc(N2CCOCC2)o1)c1ccc(Br)cc1	i	i	i	9.2µM	15µM	-106
COC(=O)[C@@]12C[C@@H](CC(=O)NCC3CCCCC3)C(=O)N(Cc3ccc4c(c3)OCO4)C1=CCC(C)(C)C2	i	i	i	?	?	-54
Cc1ccc(C(=O)N2CCN(S(=O)(=O)c3ccc(C(C)C)cc3)CC2)s1	i	i	i	?	?	i
OCC(O)C(O)[C@H](O[C@H]1OC(CO)C(O)C(O)C1O)[C@H](O)CO (some centres not stated)	nt	nt	nt	i	i	nt
CCc1ccc(-c2nc(C(N)=O)c3[nH]c(=O)n(-c4ccccc4OC)c3n2)cc1	i	i	i	2.3µM	2.6µM	i
CCCOc1ccc(C(=O)NNC(=S)NC(=O)c2ccccc2)cc1	i	i	i	?	16µM	i
O=C(Nn1c(C2CCC2)nc2ccccc2c1=O)c1cccs1	i	nt	i	i	i	i
Cc1c(C(=O)NCCN(C)C)sc2nc3n(c(=O)c12)CCC3	i	?	nt	i	i	nt
CCOC(=O)c1cccc(NC(=O)Nc2ccc3c(c2)C(=O)OC3)c1	i	nt	i	i	?	i
Clc1cccc(-c2noc3ncnc(NC4CCCCC4)c23)c1	i	i	nt	21µM	26µM	nt
Cc1ccccc1NC(=O)N1CCC(NC(=O)C2CCCCC2)CC1	i	i	i	i	i	i
COc1ccc(/C=c2\[nH]c(=O)/c(=C/c3ccc(OC)cc3)[nH]c2=O)cc1	nt	i	nt	i	i	nt
O=C1C(Cl)=C(Nc2ccccc2O)C(=O)N1c1ccccc1	i	i	i	?	?	i
Cc1nc2ccn(Cc3ccco3)c(=O)c2cc1C(=O)Nc1ccc(F)cc1	i	i	nt	?	?	nt
CCOC(=O)C1=C(C)N=c2s/c(=C\c3cccc(OCC(=O)O)c3)c(=O)n2C1c1ccccc1OC (configuration not stated)	i	i	i	i	i	i
